# Assay results reported in ChEMBL document CHEMBL2218924, “A broad activity screen in support of a chemogenomic map for kinase signalling research and drug discovery” (Biochem J, 2013).
# What was measured:
# [1] = target: Ephrin type-A receptor 5 (Homo sapiens) (UniProt P54756); conditions: at 1 µM
# [2] = target: Ephrin type-A receptor 5 (Homo sapiens) (UniProt P54756); conditions: at 10 µM
# [3] = target: Ephrin type-A receptor 7 (Homo sapiens) (UniProt Q15375); conditions: at 10 µM
# [4] = target: T1, Ephrin type-B receptor 3 (Homo sapiens) (UniProt P54753); conditions: at 1 µM
# T1 sequence (whole entry): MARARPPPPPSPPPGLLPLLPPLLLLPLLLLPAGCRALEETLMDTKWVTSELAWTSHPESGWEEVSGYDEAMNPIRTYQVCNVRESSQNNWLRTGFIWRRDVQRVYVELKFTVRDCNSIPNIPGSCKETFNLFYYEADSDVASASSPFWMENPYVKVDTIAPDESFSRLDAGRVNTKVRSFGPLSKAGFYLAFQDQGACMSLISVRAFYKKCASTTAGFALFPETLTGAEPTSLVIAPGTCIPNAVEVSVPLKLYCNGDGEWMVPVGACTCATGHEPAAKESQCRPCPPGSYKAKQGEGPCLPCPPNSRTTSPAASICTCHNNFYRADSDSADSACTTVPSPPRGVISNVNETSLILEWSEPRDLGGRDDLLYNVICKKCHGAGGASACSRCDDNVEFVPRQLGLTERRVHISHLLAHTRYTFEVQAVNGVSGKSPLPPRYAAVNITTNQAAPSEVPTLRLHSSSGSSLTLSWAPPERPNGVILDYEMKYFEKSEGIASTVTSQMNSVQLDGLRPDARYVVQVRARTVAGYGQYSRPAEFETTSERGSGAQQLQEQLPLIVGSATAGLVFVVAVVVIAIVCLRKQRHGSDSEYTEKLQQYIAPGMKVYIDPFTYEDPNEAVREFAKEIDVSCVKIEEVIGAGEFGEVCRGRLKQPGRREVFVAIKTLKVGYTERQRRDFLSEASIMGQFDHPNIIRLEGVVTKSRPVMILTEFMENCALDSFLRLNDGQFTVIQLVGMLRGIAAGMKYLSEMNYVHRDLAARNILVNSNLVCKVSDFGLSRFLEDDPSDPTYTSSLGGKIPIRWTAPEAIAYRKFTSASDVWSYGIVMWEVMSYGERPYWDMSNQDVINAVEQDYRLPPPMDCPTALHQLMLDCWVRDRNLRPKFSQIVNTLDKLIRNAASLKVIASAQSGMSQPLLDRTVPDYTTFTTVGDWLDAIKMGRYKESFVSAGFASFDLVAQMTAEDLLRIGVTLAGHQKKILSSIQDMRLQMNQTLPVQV
# [5] = target: T1, Ephrin type-B receptor 3 (Homo sapiens); conditions: at 10 µM
# [6] = target: T2, Ephrin type-B receptor 4 (Homo sapiens) (UniProt P54760); conditions: at 1 µM
# T2 sequence (whole entry): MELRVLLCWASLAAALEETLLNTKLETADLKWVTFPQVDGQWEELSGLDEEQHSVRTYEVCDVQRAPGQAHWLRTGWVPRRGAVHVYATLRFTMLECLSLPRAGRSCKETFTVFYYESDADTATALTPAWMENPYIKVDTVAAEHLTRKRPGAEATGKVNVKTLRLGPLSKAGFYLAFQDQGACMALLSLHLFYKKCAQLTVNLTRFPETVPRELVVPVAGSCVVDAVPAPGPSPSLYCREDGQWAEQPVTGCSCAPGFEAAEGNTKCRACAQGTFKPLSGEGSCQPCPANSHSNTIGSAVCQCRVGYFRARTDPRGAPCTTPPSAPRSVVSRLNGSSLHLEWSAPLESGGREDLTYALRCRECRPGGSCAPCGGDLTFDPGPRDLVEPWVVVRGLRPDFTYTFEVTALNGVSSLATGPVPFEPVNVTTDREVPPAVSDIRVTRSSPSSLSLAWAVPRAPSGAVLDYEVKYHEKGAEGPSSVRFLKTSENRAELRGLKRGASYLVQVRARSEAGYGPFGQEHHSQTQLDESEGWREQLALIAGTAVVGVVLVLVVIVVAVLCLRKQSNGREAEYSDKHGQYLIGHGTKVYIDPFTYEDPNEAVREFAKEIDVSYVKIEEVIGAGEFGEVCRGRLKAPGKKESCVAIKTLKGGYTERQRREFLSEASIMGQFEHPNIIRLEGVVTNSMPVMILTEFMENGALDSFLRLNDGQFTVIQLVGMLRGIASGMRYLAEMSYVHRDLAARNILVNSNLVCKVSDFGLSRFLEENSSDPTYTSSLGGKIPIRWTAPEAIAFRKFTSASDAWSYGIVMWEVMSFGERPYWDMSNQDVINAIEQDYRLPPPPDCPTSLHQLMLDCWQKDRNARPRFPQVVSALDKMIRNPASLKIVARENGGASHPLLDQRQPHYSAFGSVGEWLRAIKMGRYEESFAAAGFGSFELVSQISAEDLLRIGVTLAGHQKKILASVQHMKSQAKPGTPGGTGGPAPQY
# [7] = target: T2, Ephrin type-B receptor 4 (Homo sapiens); conditions: at 10 µM
# [8] = target: Receptor tyrosine-protein kinase erbB-4 (Homo sapiens) (UniProt Q15303); conditions: at 10 µM
# Receptor tyrosine-protein kinase erbB-4 (Homo sapiens), sequence (Q15303 whole entry): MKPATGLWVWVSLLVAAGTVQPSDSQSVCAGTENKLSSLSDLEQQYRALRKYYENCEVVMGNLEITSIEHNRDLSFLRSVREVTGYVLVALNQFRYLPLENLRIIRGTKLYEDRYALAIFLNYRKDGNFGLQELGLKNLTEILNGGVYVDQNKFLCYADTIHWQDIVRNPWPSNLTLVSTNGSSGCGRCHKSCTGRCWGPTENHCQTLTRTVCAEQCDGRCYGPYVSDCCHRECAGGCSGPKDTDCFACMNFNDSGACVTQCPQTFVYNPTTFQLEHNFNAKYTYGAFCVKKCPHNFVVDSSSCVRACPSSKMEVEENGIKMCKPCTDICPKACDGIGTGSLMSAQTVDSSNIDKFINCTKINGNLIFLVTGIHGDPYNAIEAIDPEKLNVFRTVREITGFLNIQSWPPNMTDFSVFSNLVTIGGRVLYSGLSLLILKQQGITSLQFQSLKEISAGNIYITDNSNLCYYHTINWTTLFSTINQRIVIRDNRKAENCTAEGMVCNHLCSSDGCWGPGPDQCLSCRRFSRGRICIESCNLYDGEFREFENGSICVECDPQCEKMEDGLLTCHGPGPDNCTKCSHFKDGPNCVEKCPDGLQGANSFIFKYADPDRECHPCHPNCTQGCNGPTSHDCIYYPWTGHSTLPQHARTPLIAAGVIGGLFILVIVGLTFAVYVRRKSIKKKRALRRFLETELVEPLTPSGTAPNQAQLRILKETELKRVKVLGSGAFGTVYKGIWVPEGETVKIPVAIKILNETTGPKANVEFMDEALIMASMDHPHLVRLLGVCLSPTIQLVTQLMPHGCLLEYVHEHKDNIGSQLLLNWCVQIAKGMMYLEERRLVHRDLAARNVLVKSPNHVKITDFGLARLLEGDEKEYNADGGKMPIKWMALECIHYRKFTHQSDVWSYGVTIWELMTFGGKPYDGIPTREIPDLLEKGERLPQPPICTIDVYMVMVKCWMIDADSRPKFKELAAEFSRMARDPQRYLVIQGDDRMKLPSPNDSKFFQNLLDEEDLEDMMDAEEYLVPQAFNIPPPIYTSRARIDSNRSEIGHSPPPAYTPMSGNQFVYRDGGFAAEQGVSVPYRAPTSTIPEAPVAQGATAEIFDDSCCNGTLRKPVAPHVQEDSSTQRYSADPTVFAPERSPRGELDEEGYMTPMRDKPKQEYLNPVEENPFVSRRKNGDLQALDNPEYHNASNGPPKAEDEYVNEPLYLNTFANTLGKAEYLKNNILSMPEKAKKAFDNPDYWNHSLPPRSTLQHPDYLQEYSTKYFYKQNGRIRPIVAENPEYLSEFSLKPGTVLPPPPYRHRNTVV
# [9] = target: Focal adhesion kinase 1 (Homo sapiens) (UniProt Q05397); conditions: at 1 µM
# Focal adhesion kinase 1 (Homo sapiens), sequence (Q05397 2-1052 limits assumed): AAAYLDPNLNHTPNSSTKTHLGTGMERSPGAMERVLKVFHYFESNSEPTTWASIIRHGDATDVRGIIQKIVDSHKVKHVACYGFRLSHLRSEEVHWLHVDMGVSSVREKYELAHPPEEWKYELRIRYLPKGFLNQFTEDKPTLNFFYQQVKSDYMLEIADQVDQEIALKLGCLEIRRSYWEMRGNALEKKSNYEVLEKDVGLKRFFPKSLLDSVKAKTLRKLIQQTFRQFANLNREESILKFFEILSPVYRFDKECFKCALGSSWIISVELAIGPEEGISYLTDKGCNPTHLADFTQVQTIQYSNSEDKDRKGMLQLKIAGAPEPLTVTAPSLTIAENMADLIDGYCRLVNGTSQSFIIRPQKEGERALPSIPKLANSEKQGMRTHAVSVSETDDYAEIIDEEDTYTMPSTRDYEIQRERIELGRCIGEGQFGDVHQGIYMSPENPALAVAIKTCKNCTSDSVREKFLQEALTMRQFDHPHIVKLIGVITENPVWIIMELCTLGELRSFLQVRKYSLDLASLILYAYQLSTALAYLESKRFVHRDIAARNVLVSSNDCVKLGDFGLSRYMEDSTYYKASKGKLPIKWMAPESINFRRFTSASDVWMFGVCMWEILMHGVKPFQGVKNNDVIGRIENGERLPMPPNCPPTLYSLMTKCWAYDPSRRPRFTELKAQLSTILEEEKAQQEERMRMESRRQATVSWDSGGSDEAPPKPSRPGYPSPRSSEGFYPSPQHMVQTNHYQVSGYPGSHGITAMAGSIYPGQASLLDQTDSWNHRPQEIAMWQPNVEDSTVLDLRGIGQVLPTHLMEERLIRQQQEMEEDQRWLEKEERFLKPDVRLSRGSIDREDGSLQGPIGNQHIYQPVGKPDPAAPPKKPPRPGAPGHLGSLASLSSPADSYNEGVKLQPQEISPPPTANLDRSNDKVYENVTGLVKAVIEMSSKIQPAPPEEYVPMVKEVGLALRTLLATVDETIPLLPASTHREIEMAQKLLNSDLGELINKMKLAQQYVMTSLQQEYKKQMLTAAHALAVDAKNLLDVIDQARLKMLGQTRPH
# [10] = target: Ephrin type-A receptor 7 (Homo sapiens) (UniProt Q15375); conditions: at 1 µM
# [11] = target: T3, Ephrin type-B receptor 1 (Homo sapiens) (UniProt P54762); conditions: at 1 µM
# T3 sequence (whole entry): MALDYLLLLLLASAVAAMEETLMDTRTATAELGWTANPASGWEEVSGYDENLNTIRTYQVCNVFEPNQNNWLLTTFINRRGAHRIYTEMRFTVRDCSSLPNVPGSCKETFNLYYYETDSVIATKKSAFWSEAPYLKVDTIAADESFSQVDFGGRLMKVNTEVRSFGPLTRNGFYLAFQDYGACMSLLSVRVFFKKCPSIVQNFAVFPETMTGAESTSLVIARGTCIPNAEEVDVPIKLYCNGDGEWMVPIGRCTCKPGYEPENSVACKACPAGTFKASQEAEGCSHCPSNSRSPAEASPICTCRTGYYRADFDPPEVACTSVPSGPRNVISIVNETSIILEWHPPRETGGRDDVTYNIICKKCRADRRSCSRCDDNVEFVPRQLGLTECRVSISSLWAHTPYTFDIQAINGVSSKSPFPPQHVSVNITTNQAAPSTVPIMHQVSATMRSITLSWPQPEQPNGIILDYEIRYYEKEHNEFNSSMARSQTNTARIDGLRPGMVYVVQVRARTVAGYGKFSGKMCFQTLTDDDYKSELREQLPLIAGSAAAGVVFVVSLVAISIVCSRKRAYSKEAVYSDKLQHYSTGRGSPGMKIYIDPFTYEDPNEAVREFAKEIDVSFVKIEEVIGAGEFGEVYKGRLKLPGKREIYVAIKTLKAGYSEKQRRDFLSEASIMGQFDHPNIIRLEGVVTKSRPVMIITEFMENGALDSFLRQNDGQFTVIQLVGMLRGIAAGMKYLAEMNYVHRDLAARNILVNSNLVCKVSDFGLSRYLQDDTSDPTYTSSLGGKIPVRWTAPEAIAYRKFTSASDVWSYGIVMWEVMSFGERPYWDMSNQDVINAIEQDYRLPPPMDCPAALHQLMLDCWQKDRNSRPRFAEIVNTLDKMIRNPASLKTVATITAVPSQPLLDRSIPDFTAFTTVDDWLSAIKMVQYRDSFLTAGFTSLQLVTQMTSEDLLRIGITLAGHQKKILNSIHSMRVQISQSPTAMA
# [12] = target: T3, Ephrin type-B receptor 1 (Homo sapiens); conditions: at 10 µM
# [13] = target: Receptor tyrosine-protein kinase erbB-4 (Homo sapiens) (UniProt Q15303); conditions: at 1 µM
# [14] = target: T4, Ephrin type-A receptor 3 (Homo sapiens) (UniProt P29320); conditions: at 10 µM
# T4 sequence (whole entry): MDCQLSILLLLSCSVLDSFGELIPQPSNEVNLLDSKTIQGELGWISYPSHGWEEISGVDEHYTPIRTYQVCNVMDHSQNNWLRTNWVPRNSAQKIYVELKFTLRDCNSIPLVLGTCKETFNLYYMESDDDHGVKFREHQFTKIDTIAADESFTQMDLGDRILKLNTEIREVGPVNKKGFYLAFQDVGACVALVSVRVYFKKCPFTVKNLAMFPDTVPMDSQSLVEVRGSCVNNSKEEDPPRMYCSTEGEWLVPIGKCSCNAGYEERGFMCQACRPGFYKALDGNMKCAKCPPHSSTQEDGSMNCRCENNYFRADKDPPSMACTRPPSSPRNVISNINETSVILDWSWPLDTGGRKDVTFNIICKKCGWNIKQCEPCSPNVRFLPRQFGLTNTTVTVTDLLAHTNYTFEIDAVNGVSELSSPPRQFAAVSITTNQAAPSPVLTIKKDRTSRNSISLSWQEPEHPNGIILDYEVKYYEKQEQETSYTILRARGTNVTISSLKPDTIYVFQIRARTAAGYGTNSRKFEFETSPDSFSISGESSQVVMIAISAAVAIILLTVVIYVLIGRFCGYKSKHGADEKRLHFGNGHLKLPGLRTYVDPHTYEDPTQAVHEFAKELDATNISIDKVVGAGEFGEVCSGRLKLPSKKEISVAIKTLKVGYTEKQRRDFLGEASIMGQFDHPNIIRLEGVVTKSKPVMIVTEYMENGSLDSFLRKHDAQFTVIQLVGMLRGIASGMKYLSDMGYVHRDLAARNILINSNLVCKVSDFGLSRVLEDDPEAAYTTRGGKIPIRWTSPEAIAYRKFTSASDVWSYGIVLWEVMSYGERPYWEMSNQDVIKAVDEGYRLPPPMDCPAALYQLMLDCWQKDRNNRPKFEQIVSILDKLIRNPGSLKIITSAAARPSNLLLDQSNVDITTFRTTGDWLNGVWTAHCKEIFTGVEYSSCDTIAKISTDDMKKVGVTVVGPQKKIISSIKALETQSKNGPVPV
# Ephrin type-A receptor 5 (Homo sapiens), sequence (P54756 whole entry): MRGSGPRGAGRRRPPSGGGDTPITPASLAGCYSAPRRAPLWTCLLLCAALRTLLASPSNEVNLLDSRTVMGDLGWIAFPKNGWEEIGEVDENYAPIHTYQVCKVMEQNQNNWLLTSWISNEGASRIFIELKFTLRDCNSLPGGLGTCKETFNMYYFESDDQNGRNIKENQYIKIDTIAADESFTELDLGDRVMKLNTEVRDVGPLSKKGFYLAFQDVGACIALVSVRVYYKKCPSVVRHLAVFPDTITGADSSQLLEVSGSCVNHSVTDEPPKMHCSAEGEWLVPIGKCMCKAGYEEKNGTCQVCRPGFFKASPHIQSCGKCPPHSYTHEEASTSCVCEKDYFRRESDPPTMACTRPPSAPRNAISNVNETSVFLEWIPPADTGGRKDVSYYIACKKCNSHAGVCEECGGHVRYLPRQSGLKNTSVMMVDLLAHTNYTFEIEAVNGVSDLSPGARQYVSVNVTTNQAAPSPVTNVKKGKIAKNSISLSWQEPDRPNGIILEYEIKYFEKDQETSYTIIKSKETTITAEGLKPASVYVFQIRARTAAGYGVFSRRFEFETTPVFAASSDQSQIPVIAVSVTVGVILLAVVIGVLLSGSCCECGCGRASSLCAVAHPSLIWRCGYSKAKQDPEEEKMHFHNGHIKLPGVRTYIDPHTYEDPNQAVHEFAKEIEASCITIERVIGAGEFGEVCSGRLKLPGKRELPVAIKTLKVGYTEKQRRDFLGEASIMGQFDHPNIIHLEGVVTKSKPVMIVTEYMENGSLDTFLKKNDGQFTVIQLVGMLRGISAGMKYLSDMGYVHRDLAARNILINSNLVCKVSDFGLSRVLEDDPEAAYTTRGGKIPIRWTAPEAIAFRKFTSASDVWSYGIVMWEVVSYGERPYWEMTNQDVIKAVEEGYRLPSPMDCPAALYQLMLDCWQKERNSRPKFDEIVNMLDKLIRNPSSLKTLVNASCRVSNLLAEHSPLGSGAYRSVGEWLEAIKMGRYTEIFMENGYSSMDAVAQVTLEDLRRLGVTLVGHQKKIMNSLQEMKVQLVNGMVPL
# Ephrin type-A receptor 7 (Homo sapiens), sequence (Q15375 28-998 limits assumed): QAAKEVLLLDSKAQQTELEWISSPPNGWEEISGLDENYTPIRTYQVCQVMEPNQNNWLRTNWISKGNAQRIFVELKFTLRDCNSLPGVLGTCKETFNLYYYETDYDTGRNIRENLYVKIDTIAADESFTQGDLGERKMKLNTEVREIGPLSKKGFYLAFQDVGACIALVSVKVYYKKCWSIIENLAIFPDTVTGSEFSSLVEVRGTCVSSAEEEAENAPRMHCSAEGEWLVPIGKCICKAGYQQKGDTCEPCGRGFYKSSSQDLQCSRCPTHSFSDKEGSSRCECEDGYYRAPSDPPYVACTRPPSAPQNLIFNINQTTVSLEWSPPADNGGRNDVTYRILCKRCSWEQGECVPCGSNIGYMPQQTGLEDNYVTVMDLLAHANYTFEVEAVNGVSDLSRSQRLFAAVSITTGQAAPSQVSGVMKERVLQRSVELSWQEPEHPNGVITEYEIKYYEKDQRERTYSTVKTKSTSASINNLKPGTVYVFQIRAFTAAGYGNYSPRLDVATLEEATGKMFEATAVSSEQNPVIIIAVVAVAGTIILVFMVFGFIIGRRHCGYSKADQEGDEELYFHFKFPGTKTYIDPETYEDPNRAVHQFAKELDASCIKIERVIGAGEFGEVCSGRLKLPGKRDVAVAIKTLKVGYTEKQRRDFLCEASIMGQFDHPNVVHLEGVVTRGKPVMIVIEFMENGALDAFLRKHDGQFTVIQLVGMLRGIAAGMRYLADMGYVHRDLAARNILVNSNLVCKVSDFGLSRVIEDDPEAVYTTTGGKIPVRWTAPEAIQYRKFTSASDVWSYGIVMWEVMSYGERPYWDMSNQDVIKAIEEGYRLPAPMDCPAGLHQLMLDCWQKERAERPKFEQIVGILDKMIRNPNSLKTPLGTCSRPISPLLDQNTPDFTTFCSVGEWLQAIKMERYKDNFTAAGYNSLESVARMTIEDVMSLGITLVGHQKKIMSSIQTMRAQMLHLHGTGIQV
SMILES,residual activity [1],residual activity [2],residual activity [3],residual activity [4],residual activity [5],residual activity [6],residual activity [7],residual activity [8],residual activity [9],residual activity [10],residual activity [11],residual activity [12],residual activity [13],residual activity [14]
NCCNc1ncc(C(N)=O)c(Nc2cccc(C(F)(F)F)c2)n1,102%,74%,72%,113% (inactive),111%,102%,101%,75%,64%,–,–,–,–,–
O=C(c1ccccc1)c1ccc(N2CCOCC2)cc1O,118%,–,86%,115% (inactive),–,117%,116%,96%,139%,79%,96%,95%,95%,–
Cc1cc(C)c(/C=C2\C(=O)Nc3ccccc32)[nH]1,–,–,52%,–,–,–,–,–,52%,–,–,–,–,80%
